{
  "source": "PubChem BioAssay",
  "note": "Calls of active or inactive are those of the source. Cut-off read from the data, not from the text of the source: active = fold change permeability below about 0.7 or above about 1.3; inactive = in between.",
  "data": [
    {"experiment": "modulators of brain endothelial barrier permeability, primary screen, cell-based, FITC-avidin fluorescence, HTS (AID 1963498); note: test concentration not given here", "details": "actives lie on both sides", "values": [
      {"smiles": "CC#CCOC(=O)c1c(C)nc2sc3c(c2c1N)CCC(O)C3", "note": "(centres undefined)", "fold change permeability": "1.9 (active)"},
      {"smiles": "CCCC(C)NC(=O)c1ccc(Cl)c(Cl)c1", "note": "(centres undefined)", "fold change permeability": "1.2 (inactive)"},
      {"smiles": "CS(=O)(=O)c1ccc(C2=C(c3ccccc3)C(=O)OC2)cc1", "fold change permeability": "0.8 (inactive)"},
      {"smiles": "N=C(N)c1ccc(-c2ccc(-c3ccc(C(=N)N)cc3)o2)cc1", "fold change permeability": "1.5 (active)"},
      {"smiles": "O=c1[nH]c(=O)c2nc3ccccc3nc2[nH]1", "fold change permeability": "1.3 (active)"},
      {"smiles": "N=C(N)c1ccc(OCCCCCOc2ccc(C(=N)N)cc2)cc1", "fold change permeability": "1.1 (inactive)"},
      {"smiles": "NS(=O)(=O)C#Cc1ccccc1", "fold change permeability": "1.8 (active)"},
      {"smiles": "COc1ccc(S(=O)(=O)Nc2c(C)cc(C)cc2C)cc1", "fold change permeability": "1.4 (active)"},
      {"smiles": "CCCOC(=O)c1c(-c2ccccc2)nc(CC)c(C(=O)SCC)c1CCC", "fold change permeability": "1.5 (active)"},
      {"smiles": "C(=C\\c1ccccc1)/CN1CCN(C(c2ccccc2)c2ccccc2)CC1", "fold change permeability": "1.2 (inactive)"},
      {"smiles": "CCCN[C@H]1CCc2nc(N)sc2C1", "fold change permeability": "1.1 (inactive)"},
      {"smiles": "COC(=O)Nc1nc2ccc(C(=O)c3cccs3)cc2[nH]1", "fold change permeability": "1.4 (active)"},
      {"smiles": "C[C@H]1c2cccc(O)c2C(O)=C2C(=O)[C@]3(O)C(O)=C(C(N)=O)C(=O)[C@@H](N(C)C)[C@@H]3[C@@H](O)[C@@H]21", "fold change permeability": "0.9 (inactive)"},
      {"smiles": "CN(C)CCC(c1ccccc1)c1ccccn1", "note": "(centres undefined)", "fold change permeability": "1 (inactive)"},
      {"smiles": "C=C[C@@]1(C)CC(=O)[C@]2(O)[C@@]3(C)[C@@H](O)CCC(C)(C)[C@@H]3[C@H](O)[C@H](OC(C)=O)[C@@]2(C)O1", "fold change permeability": "0.8 (inactive)"},
      {"smiles": "O=C(O)C1=CCCN(CCON=C(c2ccccc2)c2ccccc2)C1", "fold change permeability": "1.1 (inactive)"},
      {"smiles": "Nc1ncnc2c1c(-c1cccc(OCc3ccccc3)c1)cn2C1CC(CN2CCC2)C1", "note": "(centres undefined)", "fold change permeability": "1.1 (inactive)"},
      {"smiles": "COc1ccc(S(=O)(=O)N(CC(=O)NO)CC(C)C)cc1", "fold change permeability": "1.1 (inactive)"},
      {"smiles": "CCOC(=O)C12CC1/C(=N\\O)c1ccccc1O2", "note": "(centres undefined)", "fold change permeability": "1.2 (inactive)"},
      {"smiles": "CCN(CC)CCNC(=O)c1cc(Cl)c(N)cc1OC", "fold change permeability": "0.9 (inactive)"},
      {"smiles": "O=C(NCc1cccnc1)c1ccc([N+](=O)[O-])o1", "fold change permeability": "1 (inactive)"},
      {"smiles": "NC(=O)C(c1ccccc1)(c1ccccc1)[C@@H]1CCN(CCc2ccc3c(c2)CCO3)C1", "fold change permeability": "0.8 (inactive)"},
      {"smiles": "Cc1ccc(C(=O)Nc2cnc(N3CCC(C(N)=O)(N4CCCCC4)CC3)c(C(=O)O)c2)cc1", "fold change permeability": "1 (inactive)"},
      {"smiles": "CC(C)NCC(O)COc1ccc(COCCOC(C)C)cc1", "note": "(centres undefined)", "fold change permeability": "0.8 (inactive)"},
      {"smiles": "COc1ccccc1N1CCN(CCN(C(=O)c2ccc(F)cc2)c2ccccn2)CC1", "fold change permeability": "0.8 (inactive)"},
      {"smiles": "O=C1N/C(=N/S(=O)(=O)c2cccc3ccccc23)S/C1=C\\c1ccc(Br)cc1", "fold change permeability": "1.3 (active)"},
      {"smiles": "CC1(C)CC=C(c2cnc3ccccc3c2)c2cc(C(=O)Nc3ccc(C(=O)O)cc3)ccc21", "fold change permeability": "1.1 (inactive)"},
      {"smiles": "COc1ccc(CC(C)NCC(O)c2ccc(O)c(NC=O)c2)cc1", "note": "(centres undefined)", "fold change permeability": "0.9 (inactive)"},
      {"smiles": "O=C(O)c1cc(=O)cc(C(=O)O)[nH]1", "fold change permeability": "0.8 (inactive)"},
      {"smiles": "COc1cc(/C=C/C(=O)N2CCC=CC2=O)cc(OC)c1OC", "fold change permeability": "1 (inactive)"},
      {"smiles": "CC[N+](CC)(CC)CCOc1cccc(OCC[N+](CC)(CC)CC)c1OCC[N+](CC)(CC)CC", "fold change permeability": "0.8 (inactive)"},
      {"smiles": "Cc1ccc(/C=N\\NC(=O)c2n[nH]c3c2CCCC3)cc1", "fold change permeability": "1.1 (inactive)"},
      {"smiles": "COc1ccccc1N1CCN(CCCNc2cc(=O)n(C)c(=O)n2C)CC1", "fold change permeability": "1.4 (active)"},
      {"smiles": "Oc1ccc2c(c1)OC[C@]1(O)Cc3cc(O)c(O)cc3[C@H]21", "fold change permeability": "1.7 (active)"},
      {"smiles": "COc1cc2c(cc1O)CC[C@@H]1[C@@H]2CC[C@]2(C)[C@@H](O)CC[C@@H]12", "fold change permeability": "1.3 (active)"},
      {"smiles": "NC(N)=NC(=O)c1nc(Cl)c(N2CCCCCC2)nc1N", "fold change permeability": "1.1 (inactive)"},
      {"smiles": "CCCCCOC(=O)Nc1nc(=O)n([C@@H]2O[C@H](C)[C@@H](O)[C@H]2O)cc1F", "fold change permeability": "1.4 (active)"},
      {"smiles": "Clc1ccccc1C(c1ccccc1)(c1ccccc1)n1ccnc1", "fold change permeability": "1.2 (inactive)"},
      {"smiles": "CCCCCCCCCCCC(=O)c1c(O)c(C(=O)CCCCCCCCCCC)c(O)c(C2CC(c3ccc(O)cc3)Oc3cc(O)ccc32)c1O", "note": "(centres undefined)", "fold change permeability": "1.4 (active)"}
    ]}
  ]
}
